# Compound activity deposited in PubChem by National Center for Advancing Translational Sciences (NCATS).
# NPC1 promoter act: qHTS Assay for NPC1 Promoter Activators; Huh7 NPC1 promoter luciferase reporter, 24 h; Potency, µM (titrated, usually from 9.22 µM), for inactives: at the highest dose activation, most hits filed as activators; actives 2.4% (n = 320,000); further: % of control where 0% means no effect; nearly all actives have a fitted effect of over 60% in size
#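 In 1536-well qHTS, Huh7 cells harboring an NPC1 promoter–luciferase construct received compound for 24 h; activation was quantified by luminescence following luciferase reagent addition.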
# FLuc modulator: qHTS profiling assay for firefly luciferase inhibitor/activator using purifed enzyme and Km concentrations of substrates (counterscreen for miR-21 project); purified FLuc, Km substrates, luminescence inhibition; actives 6.9% (n = 360,000); Potency, µM (series often up to 57.5 µM), inactives show at the highest dose activity change, negative = inhibition, most hits filed as inhibitors;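 further: plate controls were vehicle for no effect and reference inhibitor for full effect; nearly all actives have a fitted effect of over 55% in size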
# Target sequence (P08659 whole entry, looked up): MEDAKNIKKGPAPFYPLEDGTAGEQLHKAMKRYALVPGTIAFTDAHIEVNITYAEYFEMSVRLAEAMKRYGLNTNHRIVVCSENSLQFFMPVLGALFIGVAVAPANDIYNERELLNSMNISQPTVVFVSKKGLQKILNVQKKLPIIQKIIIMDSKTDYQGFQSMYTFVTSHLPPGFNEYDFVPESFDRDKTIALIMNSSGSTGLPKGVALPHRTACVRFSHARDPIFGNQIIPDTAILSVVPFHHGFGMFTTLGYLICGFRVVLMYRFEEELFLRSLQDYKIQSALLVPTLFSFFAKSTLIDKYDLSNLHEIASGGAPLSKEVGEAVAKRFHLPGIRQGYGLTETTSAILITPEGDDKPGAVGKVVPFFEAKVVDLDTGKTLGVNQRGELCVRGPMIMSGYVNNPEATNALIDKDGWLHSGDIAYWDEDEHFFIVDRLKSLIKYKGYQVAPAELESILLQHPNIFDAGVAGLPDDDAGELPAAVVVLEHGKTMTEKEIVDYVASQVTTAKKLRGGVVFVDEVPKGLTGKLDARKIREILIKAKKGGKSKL
#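 Purified P. pyralis luciferase (10nM final) with 10uM D-luciferin and 10uM ATP (Km levels) in 50mM Tris acetate pH 7.5, 10mM Mg acetate, 0.01% Tween-20, 0.05% BSA; qHTS 6-point titration, ~60 µM downward; luminescence read.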
# SMN2 splice enh: qHTS Assay for Enhancers of SMN2 Splice Variant Expression | HEK293 SMN2-luciferase splicing reporter, luminescence, 30-36 h | Potency, µM (series often up to 46.1 µM), without a hit: top-dose activity change, positive = activation, most hits filed as activators | actives 2.8% (n = 210,000) | AID 1458, 2008; further: % of control where 0% means no effect; nearly all actives have a fitted effect of over 55% in size
#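 qHTS luciferase splicing reporter: luminescence rises when SMN2 exon 7 is included in transfected HEK293 cells. Compound exposure lasted 30-36 h at 37C, with 4.5 mM final sodium butyrate as control, followed by a ONE-Glo read.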
# Luc counter: Counterscreen for Luciferase (Kinase-Glo TM) Inhibition; Potency, µM (doses to about 38.3 µM), for the others: at the highest dose activity change, negative = inhibition, usual class: inhibitors; Luciferin 4-monooxygenase (Photuris pensylvanica), Q27757; AID 1379, 2008; Kinase-Glo luciferase, ATP luminescence, 8 min; actives 0.28% (n = 200,000); further: on the % scale 0 is the no-effect control and ±100 the full control effect; nearly all actives have a fitted effect of over 60% in size
#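 Light output from Kinase-Glo luciferase with luciferin and 10 uM ATP in 50 mM imidazole pH 7.2, KCl, MgCl2, Tween 20, BSA; compound pin-delivered, 8-min ambient incubation, then luminescence read.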
# Rab9 prom act: qHTS Assay for Rab9 Promoter Activators. Huh7 Rab9 promoter-luciferase reporter, luminescence, 24 h. Potency, µM (highest dose often 9.22 µM), for the others: at the highest dose activation, negative = inhibition, usual class: activators. actives 2.8% (n = 320,000). AID 485297, 2010; further: % of control where 0% means no effect; nearly all actives have a fitted effect of over 60% in size
#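 Huh7 cells stably carrying a Rab9 promoter-luciferase reporter, 1500 cells per well in OP-MEM I with 10% FBS, treated with compound 24 hours at 37C. Luciferase activity read by luminescence after 10 minutes with Amplite reagent.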
# ELG1 genotoxic: qHTS screen for small molecules that induce genotoxicity in human embryonic kidney (HEK293T) cells expressing luciferase-tagged ELG1; HEK293T ELG1-luciferase reporter, luminescence, 16 h; Potency, µM (titrated, usually from 46 µM), without a hit: at the highest dose activity change, positive = activation, hits mostly activators; actives 1.3% (n = 330,000); further: % of control where 0% means no effect; nearly all actives have a fitted effect of over 60% in size
#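 Genotoxic stress is detected as increased luminescence from luciferase-tagged ELG1 in HEK293T cells, measured with ONE-Glo after a 16 hr treatment at 37 °C.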
# Starred values were filed as active, the others as inactive; ? = inconclusive; nt = no result given; [ ] = another dose, or the depositor's remark. An excerpt weighted towards active compounds, which were near 7.5% of everything screened. The call rests on the fitted dose curve; in most records, active means well fitted curve in the direction sought with a large enough effect; inconclusive means small, poorly fitted or top-dose-only effect, or another doubt; inactive means no such curve, though single readings can be large; an effect the other way counts as inactive or inconclusive. Potency means the concentration at half of the fitted maximal effect.
SMILES,NPC1 promoter act,FLuc modulator,SMN2 splice enh,Luc counter,Rab9 prom act,ELG1 genotoxic
Cc1ccc(O)c(-c2n[nH]c3c2C(c2ccc(F)cc2)N(Cc2ccco2)C3=O)c1 (stereo unspecified),nt,-16.9%,8.0%,nt,nt,nt
c1cncc(CNc2ncnc3ccc(-c4ccco4)cc23)c1,0.9%,-5.7%,nt,nt,-0.6%,nt
Cc1ccc(CNC(=O)CSC2=Nc3ccccc3N=C(c3ccc(F)cc3)C2)cc1,nt,1.7%,nt,nt,nt,nt
COc1ccc(NC(=S)Nc2ccc(OC)cc2OC)c(OC)c1,3.9%,-0.2%,-4.3%,-0.6%,-4.1%,-1.3%
Cc1ccc(-c2nc3c4ccccc4ccn3c2CN2CCCCC2)cc1,1.2%,?,nt,nt,11.8%,8.5%
O=C(NCc1ccccc1)Nc1cccn(Cc2cccc(F)c2)c1=O,-2.7%,?,-26.9%,3.5%,0.0%,0.7%
CCN1Cc2cc(OC)ccc2-c2ccccc2S1(=O)=O,nt,nt,nt,nt,nt,-3.2%
COc1ccc2c(c1)CC/C(=C\Nc1ccc3c(c1)OCO3)C2=O,3.55µM*,1.2µM*,35.5µM*,-8.8%,2.51µM*,7.8%
O=C(CSc1nc2ccccc2s1)NCC1CCCO1 (stereo unspecified),0.8%,-7.8%,nt,nt,18.9%,9.6%
NNC(=O)c1cccc(COc2ccc3c(c2)CCC3)c1,0.224µM*,2.39µM*,0.398µM*,-17.3%,0.316µM*,?
C#CCOCCOCCOCCNc1nc(N2CCN(C(=O)[C@H](CC(N)=O)n3cc(C(N)[C@@H](C)CC)nn3)CC2)nc(N2CCN(C(=O)[C@H](CCC(=O)O)n3cc([C@@H](N)CCCCN)nn3)CC2)n1 (stereo partly specified),nt,nt,nt,nt,nt,4.3%
c1ccc(-c2csc(N3CCSCC3)n2)cc1,13.0%,23.9µM*,6.8%,-0.9%,?,-0.1%
CC1(C)CC(=O)c2c(O)cc(OCC(=O)N3CCN(c4ccc(F)cc4)CC3)cc2O1,-2.5%,21.3µM*,nt,nt,4.1%,-13.1%
Cc1ccc(OCC(=O)Nc2cccc(C(=O)OCc3cc(=O)n4nc(C)sc4n3)c2)cc1,nt,9.53µM*,nt,nt,nt,nt
Cc1ccccc1NC1=NC(C)(C)N=C(N)N1,9.1%,-0.6%,0.224µM*,-7.2%,2.8%,0.4%
O=C(N/N=C/c1ccsc1)c1cc(-c2cccs2)nc2ccccc12,-12.0%,9.53µM*,?,-4.2%,-5.0%,-4.0%
O=C(/C=C/c1c(Cl)cccc1Cl)Nc1ccncc1,26.3%,3.01µM*,-22.1%,14.5%,?,?
CCCCC(=O)Nc1ccc(C(=O)c2ccccc2)cc1,8.0%,?,3.0%,3.4%,24.5%,11.6%
CCC(CC)NC(=O)/C=C/c1ccccc1Cl,20.8%,?,?,-11.4%,27.3%,15.7%
COc1cccc(C(=O)N2CCCCC2CCN2CCCCC2)c1 (stereo unspecified),nt,-0.1%,4.1%,nt,nt,nt
Cc1ccnc(NC(=O)C2COc3ccccc3O2)c1 (stereo unspecified),2.82µM*,9.53µM*,?,-9.2%,3.55µM*,?
Cc1ccc(C)c(OCc2cc(C(=O)N3CCN(c4ccccc4)CC3)no2)c1,2.82µM*,19µM*,nt,nt,3.98µM*,29.5%
O=C(Cc1ccccc1)Nc1c(C(=O)Nc2ccccc2F)oc2ccccc12,nt,1.6%,4.6%,nt,nt,nt
O=C(COC(=O)c1ccc2c(c1)OCO2)Nc1ccccc1OC(F)F,nt,nt,nt,nt,nt,-0.1%
CC(=O)c1ccc(N=Nc2ccc(N)cc2)cc1,0.398µM*,1.51µM*,nt,nt,0.316µM*,?
SMILES,NPC1 promoter act,FLuc modulator,SMN2 splice enh,Luc counter,Rab9 prom act,ELG1 genotoxic
Cc1nonc1NC(=O)c1oc2ccc(F)cc2c1C,?,-0.6%,nt,nt,?,13.6%
Cc1cc(NC(=O)Cc2ccccc2)no1,-3.3%,1.6%,-22.4%,0.1%,-5.0%,1.8%
O=C(Cc1cccs1)Nc1nc2ccccc2s1,?,15.1µM*,16.5%,-8.0%,3.16µM*,8.2%
CC(=O)Nc1cccc(NC(=O)Nc2cccc(F)c2)c1,5.5%,9.53µM*,nt,nt,2.9%,9.3%
Cc1ccc(Cl)cc1N1CCN(C(=O)C2CCN(S(=O)(=O)c3c(C)noc3/C=C/c3ccccc3F)CC2)CC1,nt,2.3%,nt,nt,nt,nt
COC(=O)c1cc(-c2ccc(OC)c(OC)c2)on1,-2.1%,-11.2%,nt,nt,1.3%,0.8%
O=C(O)c1ccc(NS(=O)(=O)c2cccc3cccnc23)cc1,-0.4%,-0.9%,-7.3%,1.5%,-5.0%,1.1%
Cc1ccc2nc(-c3ccc(NC(=O)CSCC(=O)O)cc3)sc2c1,3.98µM*,1.69µM*,nt,nt,2.82µM*,?
Brc1ccc(-c2nc(-c3ccncc3)no2)o1,?,?,?,-4.6%,?,18.4µM*
Cn1c(CNc2ccc(O)cc2)nc2ccccc21,?,13.5µM*,nt,nt,?,?
COc1ccc(NC2=CC(=O)N(C)C2=O)cc1,?,?,11.2µM*,1.1%,?,?
O=C(NCCc1ccccc1)c1c(F)cccc1F,1.58µM*,16.9µM*,nt,-6.8%,1.41µM*,?
CCOC(=O)c1ccc(OC(=O)c2cn(-c3cccc(OC)c3)c(=O)c3ccccc23)cc1,nt,-0.3%,nt,nt,nt,nt
CCN(CCCNC(=O)c1cc(Nc2ccccc2OC)nc2ccccc12)c1cccc(C)c1,nt,1.8%,5.2%,nt,nt,nt
C=CCn1cccc(/C=C/C(=O)c2ccc(C(C)(C)C)cc2)c1=S,-1.4%,13.5µM*,-104.1%,-2.3%,-8.2%,-18.9%
Cc1cc(=O)[nH]c(SCCCOc2ccccc2Cl)n1,12.1%,23.9µM*,-2.5%,-1.6%,1.1%,-7.3%
Cc1cc(C)nc(Nc2n[nH]c(-c3ccc(N)cc3)n2)n1,1.58µM*,9.53µM*,?,-6.7%,3.55µM*,7.31µM*
O=C(Nc1cc2cccc([N+](=O)[O-])c2oc1=O)c1cccs1,0.6%,-11.1%,9.6%,-1.2%,0.0%,4.1%
CCc1ccc(Sc2cc(C(=O)O)c3ccccc3n2)cc1,nt,15.1µM*,nt,nt,nt,nt
Cc1cc(C)c2nc(SCC(=O)N3CC(=O)Nc4ccccc43)c(C#N)cc2c1,-18.9%,12µM*,-58.1%,-5.6%,-31.1%,11.8%
CCn1c(C(=O)Nc2ccc(C)cc2C)cc2sc(Cl)cc21,nt,-3.2%,-32.9%,nt,nt,nt
COc1ccc(Cl)cc1NC(=O)c1cc(S(=O)(=O)NC2CCCCCC2)ccc1F,nt,-2.3%,nt,nt,nt,nt
CCOc1ccccc1NC(=O)Nc1ccc2c(c1)CCC2,?,6.75µM*,nt,nt,?,?
Fc1ccc(Cn2ccc(-c3cnc(-c4ccccc4)s3)n2)cc1,?,10.7µM*,-27.5%,-2.2%,3.16µM*,?
